Source: PubChem BioAssay
Y pestis TopoI: blocks Yersinia pestis topoisomerase I activity; Y. pestis Topo-I cleavage product accumulation, plate reader; activity, % at 10 µM; actives 0.064% (n = 360,000); in the data active = activity above about 50%, passing the limit was not always enough
PrPC TRFRET: reduces human prion protein on the cell surface; inhibition, % at 13.8 µM; cell surface PrPC, TR-FRET read-out; actives 0.43% (n = 370,000); P04156; AID 720596; in the data active = inhibition above about 24%; also: 0% = median of the test wells and 100% = reference compound wells
Mtb hypoxia rep: inhibitors of hypoxia-regulated fluorescent reporter in Mycobacterium tuberculosis | M. tuberculosis hypoxia-regulated fluorescent reporter, fluorescence | fluorescence inhibition, % (no concentration beside the values) | actives 0.1% (n = 300,000) | AID 1159583; in the data active = fluorescence inhibition mostly above about 23%, no sharp cut-off; inactive = mostly below about 17%
PrP 5UTR inh: suppresses PrP 5' UTR mRNA reporter expression | inhibition, % (test concentration not listed) | cell-based PrP 5' UTR mRNA reporter, plate reader | actives 0.35% (n = 340,000) | AID 488862; in the data active = inhibition above about 52%; also: 0 = median of the neutral control wells
GDH-TPI counter-1: counter-screen for M. tuberculosis FBA inhibitors: GDH-TPI coupled enzymes. GDH-TPI coupled enzyme counterscreen, NADH absorbance. inhibition, % at 4.8 µM. actives 1.2% (n = 360,000). AID 588335; in the data active = inhibition above about 30%;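 also: 0% = DMSO wells and 100% = wells lacking the enzyme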
Mtb FBA inh: inhibitors of M. tuberculosis fructose-bisphosphate aldolase. purified M. tuberculosis FBA, fluorescence read-out. P9WQA3. actives 2.3% (n = 360,000). inhibition, % at 1 µM;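 also: 0% = vehicle and 100% = reference inhibitor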
Target sequence (P9WQA3 whole entry, looked up): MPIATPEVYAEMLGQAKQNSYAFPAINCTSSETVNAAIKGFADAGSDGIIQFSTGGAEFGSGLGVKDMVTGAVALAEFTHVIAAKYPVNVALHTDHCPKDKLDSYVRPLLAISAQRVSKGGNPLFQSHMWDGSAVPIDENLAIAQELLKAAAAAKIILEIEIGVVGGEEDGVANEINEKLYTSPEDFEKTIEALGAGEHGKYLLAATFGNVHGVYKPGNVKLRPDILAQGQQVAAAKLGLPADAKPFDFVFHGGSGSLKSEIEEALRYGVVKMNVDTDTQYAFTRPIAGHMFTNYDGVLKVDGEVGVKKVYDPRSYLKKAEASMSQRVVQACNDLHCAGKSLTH
Mtb FBA inh conf: Mtb FBA inhibition, confirmed; shares compounds with Mtb FBA inh; purified M. tuberculosis FBA, fluorescence read-out; inhibition, % at 1 µM; actives 78% (n = 5,600); AID 651616;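 also: 0% = vehicle wells and 100% = reference inhibitor wells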
GDH-TPI counter-2: inhibits GDH-TPI coupling enzymes, flagging Mtb FBA hits; GDH-TPI coupled enzyme counterscreen, fluorescence; inhibition, % at 1 µM; shares compounds with Mtb FBA inh; actives 81% (n = 5,600); in the data active = inhibition above about 10%
* marks the source's active call; other numbers are inactive results. An excerpt weighted towards active compounds, which were near 3.8% of everything screened. Rule as the data show it, unless noted: active = inhibition above about 27%; inactive = the rest.

`CN(C)CCCNC(=O)C[C@H]1C[C@H](C(=O)N2CCCCC2)[C@@]2(CCc3ccccc3)c3[nH]c4cc(-c5ccco5)ccc4c3CCN2C1=O` gave Y pestis TopoI -24.6, PrPC TRFRET -8.6, Mtb hypoxia rep 0.5, PrP 5UTR inh -2.8, GDH-TPI counter-1 2.4 and Mtb FBA inh 7.5.
For CCCOc1ccc(-c2nnc(-c3ccco3)o2)cc1 the results were Y pestis TopoI 0.0, PrPC TRFRET 5.8, Mtb hypoxia rep -4.9, PrP 5UTR inh 19.2, GDH-TPI counter-1 10.9, Mtb FBA inh 60.1*, Mtb FBA inh conf 50.4* and GDH-TPI counter-2 36.2*.
COc1ccc2c(c1)c1c(n2C)C2CC=C(CO)C(C1)N2C (stereo unspecified) was read as Mtb hypoxia rep 5.1.
Cc1nc2ccccn2c1C(O)=C1C(=O)C(=O)N(CCN2CCOCC2)C1c1cccnc1 (stereo unspecified) was read as Mtb hypoxia rep 11.7.
Screening COC(=O)C1(C)CCc2c(ccc3ccccc23)C1=O (stereo unspecified) returned PrPC TRFRET 4.5, Mtb FBA inh 34.8*, Mtb FBA inh conf 56.4* and GDH-TPI counter-2 47.5*.
For CCCC(=O)Nc1ccc2c(c1)nc1n2CCN(C2CCCCC2)C1 the results were Y pestis TopoI 2.4, PrPC TRFRET 9.4, Mtb hypoxia rep -10.8, PrP 5UTR inh -11.2, GDH-TPI counter-1 4.9, Mtb FBA inh 63.5*, Mtb FBA inh conf 193.9* and GDH-TPI counter-2 177.7*.
For CCOC(=O)C1C2COc3ccc(Cl)cc3C2N2C(=O)C(CO)NC(=O)[C@@]12C (stereo partly specified) the results were Mtb hypoxia rep 11.9.
`O=C(NN=Cc1ccc2c(c1)OCO2)c1ccc2c(c1)OCO2` gave Mtb hypoxia rep 0.1.
`CNc1nccc(-c2ccc(F)cc2)c1C#N` gave Y pestis TopoI 16.4, PrPC TRFRET 7.0, Mtb hypoxia rep 15.9, PrP 5UTR inh -108.8, GDH-TPI counter-1 5.8, Mtb FBA inh 31.8*, Mtb FBA inh conf 144.8* and GDH-TPI counter-2 95.8*.
Cc1cc(=O)oc2cc(OCc3ccc(C(=O)N4CCN(c5ccccc5)CC4)cc3)ccc12 was read as Y pestis TopoI -11.8, PrPC TRFRET -5.7, Mtb hypoxia rep -5.2, PrP 5UTR inh -11.5, GDH-TPI counter-1 6.2, Mtb FBA inh 43.5*, Mtb FBA inh conf 121.5* and GDH-TPI counter-2 88.8*.
For CCn1cc(/C=C(\NC(=O)c2ccccc2Cl)C(=O)N2CCOCC2)c2ccccc21 the results were Y pestis TopoI 20.0, PrPC TRFRET -4.9, Mtb hypoxia rep 10.9, PrP 5UTR inh -13.1, GDH-TPI counter-1 24.8 and Mtb FBA inh 0.4.
Screening Cc1ccc(C=NNC(=O)c2cccs2)s1 returned Mtb hypoxia rep -9.0.
C=CCC(CC(=O)N(CCO)Cc1ccccc1)C(=O)NC(COC(=O)C(CC=C)Cc1ccc(F)cc1)c1ccccc1 (stereo unspecified) was read as Mtb hypoxia rep -2.4.
For COc1ccc(OCC(=O)Nc2nccs2)cc1 the results were Y pestis TopoI -6.6, PrPC TRFRET 9.3, Mtb hypoxia rep -6.8, PrP 5UTR inh 24.2, GDH-TPI counter-1 -2.5 and Mtb FBA inh 2.3.
